This note sets out measurements from PubChem BioAssay AID2013 (Sanford-Burnham Center for Chemical Genomics, 2009).

Screen size: about 290,000 compounds; about 370 (0.13%) were called active. The full list was thinned out, with actives kept by preference. Results with a measured potency or affinity are listed apart. Unmarked numbers belong to inactive results.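 The calls were made as follows: active = spots per cell inhibited over 60%, with over 100 cells counted and total cytoplasm intensity under 500,000; inconclusive = wells with under 100 cells, flagged as likely toxic; inactive = the rest.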

In general, inhibition refers to the change of the read-out against control, counted positive when it falls.

For this assay, the target named is G-protein coupled receptor 55 (Homo sapiens) (UniProt Q9Y2T6). The assay is described as follows: inhibition of LPI-stimulated GPR55 beta-arrestin translocation – imaging, U2OS, beta-arrestin-GFP, LPI agonist, primary screen (AID 2013).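 Also: U2OS cells stably carrying GPR55 and arrestin-GFP stimulated by 5 µM LPI near EC80; imaged beta-arrestin-GFP aggregate spots per cell after agonist stimulation; plate controls were LPI-stimulated DMSO wells for no effect and DMSO wells without LPI for full effect.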 Conditions: LPI antagonism, at 10 µM, active compounds read high.
G-protein coupled receptor 55 (Homo sapiens), sequence (Q9Y2T6 whole entry, looked up): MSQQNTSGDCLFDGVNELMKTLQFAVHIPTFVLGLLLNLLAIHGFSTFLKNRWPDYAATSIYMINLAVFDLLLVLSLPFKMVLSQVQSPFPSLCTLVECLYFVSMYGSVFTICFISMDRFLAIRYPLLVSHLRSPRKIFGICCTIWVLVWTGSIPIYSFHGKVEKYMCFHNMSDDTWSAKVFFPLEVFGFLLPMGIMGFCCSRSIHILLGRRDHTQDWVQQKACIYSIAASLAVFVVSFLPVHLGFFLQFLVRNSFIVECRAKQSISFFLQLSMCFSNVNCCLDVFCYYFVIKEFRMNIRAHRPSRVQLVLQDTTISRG
For `COc1ccc(C(C)=O)cc1CSc1nnc(Nc2ccc(C)cc2C)s1`, the inhibition was 1.3%.
The value for `COc1cc(C2=NOC(C(=O)Nc3cc(C)on3)C2)cc(OC)c1OC` (centres undefined) was 0.6%; that for `COc1cc(/C=C2\C(=O)N(c3ccc(NC(C)=O)cc3)N=C2c2ccccc2)ccc1O` was 89.7% (active); that for `CCOC(=O)C(=O)c1cn(C2OCC(OC(C)=O)C(OC(C)=O)C2OC(C)=O)c2ccccc12` (centres undefined) was 6.8%.
The value for `COc1ccc(S(=O)(=O)N2CCCOC2CNC(=O)C(=O)NCc2cccnc2)cc1` (centres undefined) was 13.9%; that for `CC(C)C(=O)Nc1ccc(N2CCN(c3ccc(F)cc3)CC2)cc1` was 7.7%.
Turning to `CCOC(=O)C1=C(O)C(=O)N(c2ccccc2)C1c1cccc([N+](=O)[O-])c1` (centres undefined), the inhibition is -3.6%.
As for `Cc1[nH]c2ccccc2c1C(=O)CSc1nc2ccccc2c(=O)n1CCCN1CCOCC1`, the inhibition is -7.3%.
In the case of `C=CCN(c1ccccc1)S(=O)(=O)c1c(C)[nH]c(=O)[nH]c1=O`, the inhibition is 0.3%.
For `COC(=O)c1cccc(NC(=O)CSc2nc3cccnc3n2C)c1`, the inhibition was 16.9%.
The value for `COc1ccc(-c2nn(-c3ccccc3)cc2/C=C2/SC(=S)N(Cc3ccco3)C2=O)c(C)c1` was 13.6%.
Regarding `Cc1ccc(-c2noc(CCC(=O)N(C)c3ccccc3C)n2)cc1`, the inhibition is -2.6%.
Next, `CCCCNC(=O)CN1C(=O)C(CC)Oc2ccc(Cl)cc21` (centres undefined): 2.3%; `Cc1ccc(NC2=NCC(Cc3ccc(Br)cc3)S2)cc1` (centres undefined): 49%; `C=CCn1c(CCc2ccccc2)nnc1SCC(N)=O`: 1.8%.
Next, `CN(C)c1ccc(C(=O)OCC(=O)Nc2ccc(N3CCOCC3)cc2)cc1`: 0.2%; `N=c1n(CC(=O)c2ccc([N+](=O)[O-])cc2)c2ccccc2n1Cc1ccc(Cl)cc1`: 65.4% (active); `Oc1ccc(Nc2nc(-c3ccccc3F)nc3ccccc23)cc1`: 7.7%.
Next, `COc1ccccc1C1C(C#N)=C(N)Oc2c1c(-c1ccccc1)nn2-c1ccccc1` (centres undefined): 96.3% (active); `CCC(=O)NC(Nc1sc2c(c1C(=O)OC)CCC2)C(Cl)(Cl)Cl` (centres undefined): -15.1%.
Consider `O=C(NC12CC3CC(CC(C3)C1)C2)c1ccc(Br)o1`, for which the inhibition was 13%.
As to `COc1ccc(-c2csc(Nc3cccc(C)n3)n2)cc1C`, the inhibition was 13.8%.
The value for `C#CCOCCOCCOCCNc1nc(N2CCN(C(=O)[C@H](Cc3cc4ccccc4[nH]3)n3cc([C@@H](N)C(C)CC)nn3)CC2)nc(N2CCN(C(=O)[C@H](CCCCN)n3cc([C@@H](N)CC(C)C)nn3)CC2)n1` (some centres undefined) was 22.1%; that for `Cc1cc(Nc2ccc(F)cc2F)n2ncnc2n1` was -4.7%; that for `COc1cccc2c1OCC(CN1CCN(Cc3ccccc3F)C(CCO)C1)=C2` (centres undefined) was 8.5%.
Consider `O=C(COc1ccc([N+](=O)[O-])cc1)Nc1ccccc1N1CCCC1`, for which the inhibition was 7.8%.
Next, `COCCCNC(=O)c1ccccc1-c1cc(C)no1`: -3.6%; `CC(=O)C(Cl)C(=O)Nc1ccccc1` (centres undefined): -8.1%; `O=C(NCC(=O)N1CCN(S(=O)(=O)/C=C/c2ccccc2)CC1)c1ccc(Cl)cc1`: 10.1%.
Next, `Cc1ccc(S(=O)(=O)N2CCN(c3nc(C(C)C)c4c(c3C#N)CC(C)(C)OC4)CC2)cc1`: 2.3%.
In the case of `COc1ccc(NC(=O)CCCn2c(=O)[nH]c3ccccc3c2=O)cc1`, the inhibition is 27.9%.
Next, `C1CN(c2nc(N3CCOCC3)nc(N3CCOCC3)n2)CCO1`: 8.7%.
For the compound `Cc1ccc2nc3c(cc(C(=O)NCc4ccco4)c(=N)n3Cc3ccco3)c(=O)n2c1`, the inhibition is 23.2%.
Next, `CCn1nc(C)c(/C=N/NC(=O)Cn2nnc(N)n2)c1C`: -1.9%; `S=c1[nH]nc(CSCc2ccccc2Cl)n1-c1ccccc1`: 1%; `O=C(COC(=O)CCC(=O)c1cccs1)NC(=O)c1ccc(OC(F)F)cc1`: 6.3%.
With `O=C(NCCc1ccccc1)C1COc2ccccc2O1` (centres undefined), the inhibition is 5.5%.
Take `CC1CCN(C(=O)c2ccc([N+](=O)[O-])o2)CC1`: the inhibition was 5.5%.
Turning to `COc1ccc(NC(C)=O)cc1NC(=O)CN1CCN(CC(=O)Nc2ccccc2Cl)CC1`, the inhibition was 21.6%.
Regarding `CC(=O)c1c(O)cc(O)cc1CC(=O)O`, the inhibition was 14.6%.
Next, `C=CCc1c(C)nc(-c2ccccc2)nc1N/N=C(\C)c1ccccc1`: 8.1%.
The value for `Cc1ccc(N(CC(=O)NCCc2ccc(F)cc2)S(=O)(=O)c2ccc(Cl)c([N+](=O)[O-])c2)c(C)c1` was 65.4% (active); that for `CC(NC(=O)C12CC3CC(CC(C3)C1)C2)c1ccc2c(c1)OCCO2` (centres undefined) was 3%; that for `Cc1sc(NC(=O)c2cc(-c3ccccc3)nc3ccccc23)c(C(N)=O)c1C` was -0.9%.
`CC1CC(C)CN(C(=O)C(C)N(C)CC(=O)Nc2ccc(Cl)cc2)C1` (centres undefined): the inhibition is 12.3%.
The value for `CCCCCn1c(CNC(C)=O)nc2ccccc21` was 2.6%; that for `Cc1nonc1NC(=O)CSc1nnc(N)s1` was -5.8%.
Next, `O=C(O)c1ccc(Nc2cc(Cl)c3nonc3c2[N+](=O)[O-])cc1`: 15.1%.
Next, `Cc1ccsc1C(=O)N(c1nc2ccccc2s1)c1c(C)cccc1C`: 9.7%; `O=C(O)c1cc(-c2ccc(/C=C3/SC(=S)N(Cc4ccccc4)C3=O)o2)ccc1Cl`: 61.2% (active); `CC(C)(C)c1csc(NC(=O)CSc2nc3ccccc3c(=O)[nH]2)n1`: -12.6%.
Consider `COc1ccc2c(c1)NC(c1cc(Cl)cc(Cl)c1O)c1cccn1-2` (centres undefined), for which the inhibition was 3.9%.
The value for `N#CCc1c(C#N)c(N)nc(Nc2ccccc2)c1C#N` was 1.4%; that for `O=C(NC(=S)NCCC1=CCCCC1)c1ccc(Br)o1` was 4.9%; that for `COc1cc(C(=O)NCC(=O)OCC(=O)c2ccc[nH]2)cc(OC)c1OC` was -22.9%.
On to `O=C(NC(=S)Nc1ccccc1N1CCOCC1)c1ccccc1F`, for which the inhibition is 16.2%.
For the compound `CC1(C)Cc2ccccc2-c2nc3ccccc3c(=O)n21`, the inhibition was 0.3%.
The value for `Cc1ccc(N/N=C(\C#N)C(=N)N2CCCCCC2)cc1` was -5%; that for `Cc1cc(/C=C2\SC(=O)N(C)C2=O)c(C)n1-c1ccc(S(N)(=O)=O)cc1` was 5%; that for `CC(c1ccccc1C(O)(c1ccccc1)c1ccccc1)N(C)C` (centres undefined) was 6.4%.
Take `CCN(CC(O)CON=C1c2ccccc2-c2ccccc21)S(=O)(=O)c1ccc(C)cc1` (centres undefined): the inhibition was 89.1% (active).
The value for `CCCCC(O)(CCCC)C(=O)NN(C(=O)c1cccnc1Cl)c1ccccc1` was 6.1%; that for `CCN(Cc1ccccc1)C(=O)CCCOc1ccccc1` was -2%.
For the compound `COc1ccc(C2c3ccc4ccccc4c3Oc3ncn(Cc4ccco4)c(=N)c32)cc1OC` (centres undefined), the inhibition is 96.1%.
The value for `Oc1ccc(C2=NN(c3ccccc3)C(c3ccc(F)cc3)C2)cc1` (centres undefined) was 60.3% (active); that for `CCC(C)(C)n1nnnc1C(c1cccc(C#N)c1)N1CCN(c2cc(C)ccc2C)CC1` (centres undefined) was 2.5%; that for `COC(=O)C1CCN(C2=C(NS(=O)(=O)c3ccc(Cl)cc3)C(=O)c3ccccc3C2=O)CC1` was 2%.
As to `CC(=O)N1CCOc2ccc(S(=O)(=O)Nc3ccc(Cl)cn3)cc21`, the inhibition was -3.3%.
Next, `COc1ccc(C(CCNCc2ccc(N(C)C)cc2)c2ccccc2)cc1` (centres undefined): 33.8%.
